# D1 PAM – enhances dopamine response at the human D1 receptor; P21728; HEK293 TREx D1 cells, calcium flux, dopamine EC20 potentiation; potentiation, % at 10 µM; hit rate 0.036% among 360,000; AID 504651; in the data active means potentiation above about 30%; further: 0% is about no effect
# D3 ag – activates the human D3 dopamine receptor; hit rate 0.58% among 410,000; max activation, %; AID 652048; D3R DiscoveRx beta-arrestin cells, luminescence, 90 min; P35462; in the data active means max activation above about 30%; further: 0% is about no effect
# Target sequence (P35462 whole entry, looked up): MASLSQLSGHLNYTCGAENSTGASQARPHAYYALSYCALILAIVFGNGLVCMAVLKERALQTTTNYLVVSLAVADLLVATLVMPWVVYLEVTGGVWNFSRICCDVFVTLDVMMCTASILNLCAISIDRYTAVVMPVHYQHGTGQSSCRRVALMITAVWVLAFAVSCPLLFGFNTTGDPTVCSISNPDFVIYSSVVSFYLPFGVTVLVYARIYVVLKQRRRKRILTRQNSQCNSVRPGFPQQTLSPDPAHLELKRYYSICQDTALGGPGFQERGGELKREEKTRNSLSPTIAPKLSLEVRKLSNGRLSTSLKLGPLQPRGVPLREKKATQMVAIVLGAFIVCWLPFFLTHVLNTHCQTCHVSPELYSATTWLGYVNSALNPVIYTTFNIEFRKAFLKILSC
#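 Cells at 1500/well, incubated overnight, then treated with pinned compounds (dopamine as control) for 90 min at 37 degrees C. DiscoveRx reagent added for 30 - 60 minutes at room temperature; luminescence read.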
# D1 antag – human D1 dopamine receptor antagonism; P21728; HEK293 TREx D1 cells, calcium flux, dopamine EC80; stronger effect = lower value; activity change, negative = inhibition, % at 10 µM; hit rate 3.2% among 360,000; AID 504652; in the data active means activity change below about -30%; further: on the % scale 0 is the no-effect control and ±100 the full control effect
#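 After overnight tetracycline induction at 30 C, force-coupled D1 HEK293 cells took up a no-wash calcium dye at room temperature. Compounds were added and monitored 180 s, and the response to EC80 dopamine was then recorded.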
# DRD3 antagonist – antagonists of human D3 dopamine receptor. hit rate 2.5% among 360,000. D3R cells, DiscoveRx beta-arrestin luminescence, antagonist mode; stronger effect = lower value. P35462. max response, negative = inhibition, %; in the data active means max response below about -50%; inconclusive means no clear call, values can overlap the other calls; further: on the % scale 0 is the no-effect control and ±100 the full control effect
#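 Cells plated overnight at 1500 cells/well, then exposed to library compounds with dopamine controls for 90 minutes at 37 degrees C. DiscoveRx reagent added for 30–60 minutes at room temperature; luminescence read, quantitative HTS format.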
# D1 agonist – activates the human D1 dopamine receptor | P21728 | HEK293 T-REx D1 cells, calcium flux, agonist mode | activation, % at 2 µM | hit rate 1% among 360,000 | AID 504660; in the data active means activation above about 30%; further: 0% is about no effect
#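 Agonism was scored from calcium flux recorded over 180 s (1 read/s) after pintool compound addition, following a 10-cycle baseline. Cells were inducible force-coupled HEK293 TREx D1, plated overnight at 30 C and loaded with no-wash calcium dye.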
# Active calls of the source: *; ? = inconclusive; · = not tested or not shown; ! = a repeat was not active. A selection: hits, their analogues and other compounds. The true share with any hit is near 6.1%.
SMILES,D1 PAM,D3 ag,D1 antag,DRD3 antagonist,D1 agonist
O=C(Nc1ccc(Br)cc1)c1ccc(Br)c(S(=O)(=O)N2CCCCC2)c1,3.5,2.3,-42.6*,·,9.1
COc1ccc(OCC(=O)Nc2cc(-c3cccc(Cl)c3)nn2-c2ccccc2)cc1,1.8,-6.4,-4.3,·,9.2
CCCn1c(CNC(=O)c2cccs2)nc2ccccc21,·,-11.8,-8.1,-13.0,1.3
Cc1ccc2nc(SCc3ccc([N+](=O)[O-])cc3)[nH]c2c1,-4.8,10.1,-35.3*,-18.9,2.9
N#Cc1cccnc1N1CCN(C(=O)c2ccc3c(c2)S(=O)(=O)c2ccccc2C3=O)CC1,·,-5.8,·,-1.0,·
CC(NC(=O)COC(=O)c1cc(NS(=O)(=O)c2ccc(Cl)c([N+](=O)[O-])c2)ccc1O)C1CC2CCC1C2 (stereo not given),-6.6,-3.9,-31.4*,-60.9*,6.5
O=C(Nc1ccc(N2CCOCC2)c(Cl)c1)c1ccco1,-14.0,-1.9,-33.7*,27.9,3.0
COc1ccc2c(c1)c(=O)c(C(=O)c1ccc(C)cc1)cn2Cc1ccccc1F,3.8,2.2,5.9,·,3.9
Cc1ccccc1OCCNCC(C)O (stereo not given),-6.5,-12.0,-13.7,-56.6*,0.2
CCc1ccc2occ(CC(=O)N(Cc3ccc(N(C)C)cc3)C3CCS(=O)(=O)C3)c2c1 (stereo not given),5.8,0.0,5.0,·,-1.6
Cc1nnc(SCC(=O)N2CC(=O)Nc3ccccc32)n1Cc1ccccc1,5.6,-6.1,-6.6,-66.2*,1.3
Cc1ccc(CNC(=O)Cn2c(=O)cc(C(F)(F)F)c3c(C)nn(C)c32)cc1,-4.5,8.1,23.9,·,-1.4
CCOc1ccc(/C=C/c2nc(C#N)c(NCc3ccc(OC)cc3)o2)cc1,-0.4,7.5,6.4,·,9.7
CCC(C)(C)NC(=O)C(c1ccc(C)cc1)N(Cc1cccnc1)C(=O)c1csnn1 (stereo not given),-25.1,0.6,-63.3*,11.9,-0.6
Cc1cccc(C(=O)O[C@@H]2[C@H](Cc3ccccc3)NS(=O)(=O)[C@H]3C[C@@H]4C=C[C@]23O4)c1,1.3,51.6*,-21.8,-5.9,2.2
Cc1cc(C(=O)NCCc2ccc(S(N)(=O)=O)cc2)c(C)o1,-6.0,-2.6,-30.9*,-12.1,3.3
Cc1cccc(/C=C/C(=O)c2ccc(NC3=NCCCS3)cc2)c1,-5.8,-2.2,-14.8,-56.9*,5.0
COC(=O)Cn1ccc2cc(S(=O)(=O)N3CCCCC3)ccc21,-0.8,-7.8,-50.9*!,8.2,5.4
Cc1c(C(=O)Nc2ccc(F)cc2)oc2ccc(S(=O)(=O)N3CC(C)CC(C)C3)cc12 (stereo not given),-6.6,-4.2,-13.7,-62.1*,12.6
CCc1ccc(OCC(=O)Nc2ccc(-c3nc4ncccc4o3)cc2)cc1,0.7,-12.4,-2.9,·,-1.2
O=C(CN1CCOCC1)Nc1ncc(Cc2cccc(Cl)c2Cl)s1,0.1,2.3,10.6,2.5,13.8
COc1cccc(-c2c(C(=O)N/N=C(\C)c3ccncc3)nnn2-c2nonc2N)c1,-2.4,1.6,7.8,-7.4,1.8
C[N+]1(CC2COC(c3ccccc3)(C3CCCCC3)O2)CCCCC1 (stereo not given),·,-10.6,·,·,·
O=C(/C=C/c1cccc(F)c1)NC1CCN(Cc2ccccc2)CC1,·,-8.7,-45.0*,?,9.8
COCc1cc(C)nc(SCc2ccc([N+](=O)[O-])cc2)c1C#N,44.4*,2.8,0.2,2.9,8.2
SMILES,D1 PAM,D3 ag,D1 antag,DRD3 antagonist,D1 agonist
Cn1c(=O)cc(SCC(=O)NCCCN2CCN(c3ccccc3F)CC2)c2ccccc21,-17.2,-5.4,-29.4,-71.1*,-0.1
O=C(CCN1CCN(c2ccccc2)CC1)N/N=C/c1ccccc1O,-10.0,-33.1,-16.0,-67.2*,2.7
COc1ccc(Cc2nnc3sc(SCC(=O)Nc4ccccc4)nn3c2=O)cc1OC,-9.6,10.2,-14.6,17.7,3.0
Cc1cn(C)c(CC(=O)NCc2ccccc2Cl)c1C(=O)O,-3.0,6.4,16.9,·,-1.2
Cc1[nH]c(=O)c(C#N)c(C)c1Cc1ccc(Cl)cc1Cl,5.7,0.4,-62.1*,5.3,0.3
CC(C(=O)Nc1ccc2c(c1)OCCO2)n1nnc(-c2ccccc2)n1 (stereo not given),2.9,4.3,-52.6*,1.3,14.4
COc1cccc(CN(C)C(=O)Cn2cc(C)c(=O)[nH]c2=O)c1,·,-16.5,·,-7.8,·
Cc1c(-c2ccc(Br)cc2)c(=O)oc2ccc(OC(=O)N3CCOCC3)cc12,-3.5,3.2,·,·,11.3
CCN(CC)S(=O)(=O)c1cccc(NC(=O)c2cccc(S(=O)(=O)N3CCCC3)c2)c1,-5.7,-2.8,-25.0,-25.8,8.0
CN1CCN(Cc2cccc(Oc3ccc(Cl)cc3)c2)CC1,-5.5,-35.2,-26.0,-51.8*,15.3
COc1ccc(-n2cc(CNCCc3cscn3)c(-c3ccccc3Cl)n2)cc1,-2.4,-9.1,-3.2,-100.6*,23.0
COc1cccc(OC)c1NC(=O)CN1CCN(C)CC1,7.1,-1.6,8.8,-1.7,6.2
COc1cc(-c2cc(OC)c3c(C)oc(C)c3c(=O)c2)ccc1OC(=O)c1cccc(Cl)c1,-2.1,-18.5,-25.1,·,12.6
CCCCCCN1C=CC=C/C1=C/C=C(C#N)C#N,2.6,1.4,5.5,7.7,132.5*
Cc1cccc(CN2CCC(C(=O)Nc3cccc(-c4cccc(F)c4)c3)CC2)n1,-4.5,-14.0,-13.6,10.7,11.1
O=C(N/N=C/c1ccc(Br)s1)c1c[nH]c2ccccc12,-7.5,-20.9,8.2,-54.7*,-1.6
CCCCNC(=O)CC1Nc2cc(C)c(C)cc2NC1=O (stereo not given),-1.4,-9.0,-9.1,·,3.3
COc1cccc(CNC(=O)c2cc(-c3ccc(Cl)cc3)n[nH]2)c1,-2.2,5.8,-5.2,·,5.5
Cc1nc(C)c(C(=O)N2CCCC(C(=O)c3ccc(Cl)cc3C)C2)s1 (stereo not given),-2.4,1.5,-5.1,8.2,6.4
COc1ccc(O)c(C2Nc3ccccc3-n3c(-c4ccccc4)c4c(=O)n(C)c(=O)n(C)c4c32)c1 (stereo not given),-0.6,44.8*,5.3,·,2.1
CCOc1ccc(N/C(=N/c2nc(C)cc(C)n2)NC(=O)CC)cc1,-1.3,7.4,-17.3,13.3,1.1
O=c1[nH][nH]c(-c2ccccc2)c1C=Nc1ccc(Cl)cc1,3.2,-0.7,23.8,?,-0.3
COc1ccc([N+](=O)[O-])cc1NC(=O)CCN1CCN(c2ccccc2OC)CC1,-13.8,5.8,-46.4*,-75.5*,1.2
COc1cccc(CC(=O)Nc2ccc3c(c2)c(=O)n(C)n3-c2ccc(C(C)(C)C)cc2)c1,·,-8.0,·,-58.3*,·
CC(C)NC(=O)c1ccc(CN2CCC(Cc3ccccc3)CC2)cc1,-8.3,-23.6,28.9,-79.9*,6.2
O=C(CN1C2CCCC1CC(NC(=O)c1ccco1)C2)Nc1ccccc1 (stereo not given),-6.3,-12.9,-6.1,-58.2*,12.6
COc1ccc(C(=O)C2CCCN(Cc3sc(N4CCCC4)nc3Cl)C2)c(OC)c1 (stereo not given),-2.9,-20.3,-41.0*,-65.1*,6.5
Cc1cccc(C)c1NC(=O)CNC(=O)Cn1nc(C)c(C)c(C#N)c1=O,-7.4,2.4,-10.5,15.7,2.2
CC(C)(C)C(=O)C(Oc1ccc(Cl)cc1)n1ccnc1 (stereo not given),·,-8.2,·,·,·
CCC[C@@H]1C[C@@H](C(=O)N[C@@H]([C@H]2O[C@H](SC)[C@H](O)[C@@H](O)[C@H]2O)[C@H](C)Cl)N(C)C1,·,-12.9,·,·,·

# Screening results: PubChem, National Center for Advancing Translational Sciences (NCATS)
